Experimental data taken from PubChem BioAssay (NCATS).
Activity calls are given as the source filed them. No rule for the calls is given here.

test system: HIV-1 nucleocapsid protein NCp7 (binding to TG oligonucleotide); assay: HIV Nucleocapsid (AID 346); settings: HIV-1 NC / fluorescein-TGTGTGTG probe, fluorescence polarization;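 also: potency is for inhibitors that block NC binding and lower polarization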
Outline: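 Fluorescence polarization readout: labelled TG4xF oligo (10 nM) with 100 nM nucleocapsid protein, high-salt (250mM NaCl) Hepes pH 7.5 buffer containing zinc and fresh reducing agents. Compounds added by pin tool; incubation 1 hr, room temperature.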
Potency is read from the fitted curve at half-maximal effect.

SMILES	Potency
Cc1cnc(CNc2ncncc2-c2ccoc2)cn1	> 20 µM (inactive)
O=C(c1cnccn1)N1CCC[C@@]2(CCN(c3cccc(-c4ccccc4)c3)C2)C1	> 20 µM (inactive)
COc1cccc(-c2ccc3ncnc(N4CCNCC4)c3c2)c1	> 20 µM (inactive)
O=C(c1ccncc1)N1CCC2(CCCN(c3ccc(-c4ccccc4)cc3)C2)CC1	> 20 µM (inactive)
CN(C)C(=O)c1ccc(-c2ccc3ncnc(NCc4ccccc4)c3c2)cc1	> 20 µM (inactive)
O=C(c1ccco1)N1CCC2(CC1)CCN(c1ccc(-c3ccccc3)cc1)CC2	> 20 µM (inactive)
O=C(c1ccco1)N1CCC2(CC1)CCN(c1ccccn1)CC2	> 20 µM (inactive)
O=C(c1csnn1)N1CCC2(CCN(Cc3ccccc3)CC2)CC1	> 20 µM (inactive)
Cn1cccc1C(=O)N1CCC[C@@]2(CCN(c3ccncc3)C2)C1	> 20 µM (inactive)
O=C(c1ccncc1)N1CCC2(CC1)CN(c1cccc(-c3ccccc3)c1)C2	> 20 µM (inactive)
O=C(c1ccco1)N1CCC2(CC1)CN(c1ccccc1)C2	> 20 µM (inactive)
Cc1nc2cnc(Oc3cccc(Cl)c3)nc2n(C2CC2)c1=O	> 20 µM (inactive)
CS(=O)(=O)Nc1cccc(-c2ccc3ncnc(N4CCNCC4)c3c2)c1	> 20 µM (inactive)
O=C(c1ccco1)N1CCC[C@@]2(CCN(C(c3ccccc3)c3ccccc3)C2)C1	> 20 µM (inactive)
COc1ccc(C(=O)N2CCC3(CC2)CCN(c2cccc(-c4ccccc4)c2)CC3)cc1	> 20 µM (inactive)
CN1CCN(c2ncc3ncc(=O)n(C[C@H]4CCCO4)c3n2)CC1	> 20 µM (inactive)
O=C(Nc1cccc(F)c1)N1CCCC2(CCN(C(=O)c3cccc(F)c3)CC2)C1	> 20 µM (inactive)
Cc1cnc(CNc2ccnc(-c3ccccc3C(F)(F)F)n2)cn1	> 20 µM (inactive)
COc1cccc(Nc2ncc3nc(-c4cc(F)cc(F)c4)c(=O)n(CCC#N)c3n2)c1	> 20 µM (inactive)
O=c1c(-c2cc(F)cc(F)c2)nc2cncnc2n1Cc1ccc(F)cc1	> 20 µM (inactive)

SMILES	Potency
CS(=O)(=O)N1CCC2(CC1)CN(c1ccncc1)C2	> 4 µM (inactive)
CNc1ncncc1-c1ccccc1C(F)(F)F	> 20 µM (inactive)
COc1ccc(NC(=O)N2CC[C@@]3(CCCN(C(=O)c4ccco4)C3)C2)cc1	> 20 µM (inactive)
CNc1nc(-c2ccccc2C(F)(F)F)nc2ccccc12	> 20 µM (inactive)
COc1cccc(Cn2c(=O)cnc3cnc(Nc4ccccc4)nc32)c1	4.95 µM (active)
COc1ccccc1-c1ccc2ncnc(NC3CC3)c2c1	> 20 µM (inactive)
CN1CCC2(CC1)CCN(C(=O)c1cc(C(F)(F)F)cc(C(F)(F)F)c1)CC2	> 20 µM (inactive)
Cc1ccccc1-c1ccc2ncnc(N3CCNCC3)c2c1	> 20 µM (inactive)
COc1ccc(-n2c(=O)c(C)nc3cnc(Nc4cccc(OC)c4)nc32)cc1	> 20 µM (inactive)
COc1ccccc1CNc1cc(-c2cccc(NS(C)(=O)=O)c2)ncn1	> 20 µM (inactive)
COc1cccc(-c2nc(NCc3cnc(C)cn3)c3ccccc3n2)c1	> 20 µM (inactive)
COc1ccc(C(=O)N2CCC[C@@]3(CCN(C(=O)Nc4ccccc4)C3)C2)cc1	> 20 µM (inactive)
Cc1ccccc1-c1nc(-n2ccnc2)c2ccccc2n1	> 20 µM (inactive)
COCC(=O)N1CCC2(CCCN(c3ccc(-c4ccccc4)cc3)C2)CC1	> 20 µM (inactive)
Cc1ccccc1-c1ccc2ncnc(N(C)C)c2c1	> 20 µM (inactive)
COc1cccc(Cn2c(=O)c(-c3ccc(Cl)cc3)nc3cnc(N4CCOCC4)nc32)c1	> 20 µM (inactive)
COc1ccccc1CCn1c(=O)c(-c2ccccc2)nc2cncnc21	> 20 µM (inactive)
O=c1c(-c2cccs2)nc2cnc(N3CCNCC3)nc2n1-c1ccccc1	12.2 µM (inactive)
N#Cc1ccccc1-c1ccc2ncnc(NCc3cccnc3)c2c1	> 20 µM (inactive)
Cc1noc(C)c1-c1nc(NCCN2CCOCC2)c2ccccc2n1	> 20 µM (inactive)
